Source: PubChem BioAssay (several laboratories)
Shown are actives, neighbours in structure and some others; about 4.1% of the full set was active somewhere.
A1 inh: caspase 3/7 activation in MEF A1-2A-BIM cells, primary screen, A1 inhibitor project, cell-based, luminescence, HTS; caspase activation, % (concentration not given with the values); Caspase-Glo 3/7 luminescence, 3 h; percent of clofoctol response, vehicle zero; AID 2462, 2010; 330,000 tested, 0.066% active;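 active = over half of replicate activation scores above 10%, or exactly half above 10 with the replicate mean above 10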
Beta apoptosis: inhibitors of cytokine-induced beta cell apoptosis, primary screen, luminescence; INS-1E cytokine-induced death, ATP luminescence, 48 h; percent of positive-control rescue, neutral wells zero; 300,000 tested, 0.8% active; protection from apoptosis, % (concentration not given with the values); AID 435005, 2010;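 active = Every replicate reaches about 75%, or at least half do and their mean reaches it too, limit read from the data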;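 note: higher means more ATP so stronger rescue from cytokine killing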
Mdm2-MdmX inh: inhibitors of human Mdm2-MdmX association, primary screen, cell-based, luminescence, split luciferase, SaOS-2, uHTS | Protein Mdm4 (Homo sapiens) + E3 ubiquitin-protein ligase Mdm2 (Homo sapiens), … | SaOS-2 split-luciferase Mdm2/MdmX complementation | inhibition, % at 8 µM | 330,000 tested, 3% active | AID 485346, 2010;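 active = inhibition of at least 50% at 8 µM in the primary screen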
Target sequence (O15151 whole entry, looked up): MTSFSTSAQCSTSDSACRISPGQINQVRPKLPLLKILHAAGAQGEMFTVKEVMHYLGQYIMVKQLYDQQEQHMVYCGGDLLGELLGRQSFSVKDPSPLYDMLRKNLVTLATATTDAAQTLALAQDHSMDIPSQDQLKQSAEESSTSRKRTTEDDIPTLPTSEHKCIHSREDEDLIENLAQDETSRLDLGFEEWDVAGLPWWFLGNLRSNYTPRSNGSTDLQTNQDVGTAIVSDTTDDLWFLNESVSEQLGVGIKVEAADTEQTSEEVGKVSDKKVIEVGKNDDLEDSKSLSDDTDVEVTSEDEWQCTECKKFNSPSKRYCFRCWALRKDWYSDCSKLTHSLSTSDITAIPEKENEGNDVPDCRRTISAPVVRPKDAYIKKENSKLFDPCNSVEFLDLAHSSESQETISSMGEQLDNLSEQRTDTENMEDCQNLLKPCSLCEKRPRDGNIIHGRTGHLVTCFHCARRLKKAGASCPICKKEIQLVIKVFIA
Target sequence (Q00987 whole entry, looked up): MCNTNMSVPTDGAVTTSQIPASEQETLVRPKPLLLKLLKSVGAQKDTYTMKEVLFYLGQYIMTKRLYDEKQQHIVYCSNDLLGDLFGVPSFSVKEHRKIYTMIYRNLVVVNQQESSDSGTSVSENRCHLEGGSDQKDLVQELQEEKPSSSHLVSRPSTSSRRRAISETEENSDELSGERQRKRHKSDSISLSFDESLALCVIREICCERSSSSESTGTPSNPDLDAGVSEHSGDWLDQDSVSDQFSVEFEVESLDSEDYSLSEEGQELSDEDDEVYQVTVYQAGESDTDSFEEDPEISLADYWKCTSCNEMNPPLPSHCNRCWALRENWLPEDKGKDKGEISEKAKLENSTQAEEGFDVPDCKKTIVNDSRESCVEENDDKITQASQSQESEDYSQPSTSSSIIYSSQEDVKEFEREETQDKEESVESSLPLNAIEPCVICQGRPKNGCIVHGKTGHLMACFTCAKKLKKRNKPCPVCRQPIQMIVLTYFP
CSC inhib: cancer stem cell viability inhibitors, primary screen, luminescence. 300,000 tested, 1.1% active. cancer stem cell-like cells viability. inhibition, % at 7.5 µM; in the data active = inhibition above about 75%; tested in HMLE shEcad cells
aSyn 5UTR inh: MLPCN primary screen, SNCA 5' untranslated region; 300,000 tested, 0.82% active; inhibition, % (tested at 7.5 µM); AID 1813, 2009; alpha-synuclein 5'UTR reporter, inhibitor activity; in the data active = inhibition above about 60%;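 note: H4 neuroglioblastoma cells stably carrying SNCA 5'UTR luciferase fusion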
Mdm2 MdmX conf: Mdm2-MdmX complex disruptors, retested hits, confirmation, luminescence, single concentration. shares compounds with Mdm2-MdmX inh. AID 489028, 2010. Mdm2-MdmX binding, luminescent assay. 10,000 tested, 55% active. inhibition, % at 8 µM; in the data active = inhibition above about 40%
Full FLuc ctr: full-length luciferase signal inhibition, confirmation, counter-screen for Mdm2/MdmX interaction inhibitor project, cell-based, single concentration, SaOS-2; shares compounds with Mdm2-MdmX inh; SaOS-2 full-length luciferase counterscreen, luminescence; inhibition, % at 8 µM; 6,200 tested, 77% active; AID 504607, 2011;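 active = mean inhibition at 8 µM reaching about 37%, which flags the compound as non-specific, limit read from the data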;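 note: p53-null SaOS-2 cells with luciferase driven by a doxycycline-inducible promoter; compound on cells about two nights before reading with doxycycline added after day one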
A number is an active result.

Screening CC[C@]12c3[nH]c4cc(-c5ccco5)ccc4c3CCN1C(=O)[C@@H](CC(=O)NC/C=C(\C)CCC=C(C)C)C[C@@H]2C(=O)N1CCN(C(=O)c2ccco2)CC1 returned Mdm2-MdmX inh 56 and Mdm2 MdmX conf inactive.
CCOc1cc(/C=N/NC(=O)CNc2cccc(C)c2)ccc1OC(=O)c1ccccc1 was read as A1 inh inactive, Beta apoptosis inactive, Mdm2-MdmX inh inactive, CSC inhib inactive and aSyn 5UTR inh inactive.
For CC(=O)N1CCN=C1SCc1cccc(C)c1 the results were A1 inh inactive, Mdm2-MdmX inh inactive, CSC inhib inactive and aSyn 5UTR inh inactive.
`O=C(ONC1=NCCCCC1)c1cccc([N+](=O)[O-])c1` gave A1 inh inactive, Beta apoptosis inactive, Mdm2-MdmX inh 56, CSC inhib inactive, aSyn 5UTR inh inactive and Mdm2 MdmX conf inactive.
For COc1ccc2cc(C(=O)/C=C/c3cc(OC)c(O)c(OC)c3)ccc2c1 the results were A1 inh inactive, Mdm2-MdmX inh inactive, CSC inhib inactive and aSyn 5UTR inh inactive.
Screening CCN(C[C@H]1N[C@@](CC)(C(=O)OC)[C@H]2C(=O)N(Cc3ccccc3)C(=O)[C@@H]12)C(=O)Nc1ccc(C)cc1 returned Mdm2-MdmX inh inactive.
For Cc1csc(=O)n1CCC(=O)NCc1ccc(F)cc1 the results were A1 inh inactive, Beta apoptosis inactive, Mdm2-MdmX inh inactive and CSC inhib inactive.
`COc1ccc2c(O)c(-c3c(C)cc(C)cc3C)c(=O)[nH]c2c1` gave A1 inh inactive, Beta apoptosis inactive, Mdm2-MdmX inh inactive, CSC inhib inactive and aSyn 5UTR inh inactive.
For COCCCN1CCN(C2Cc3ccccc3Sc3ccc(Cl)cc32)CC1 (stereo not given) the results were A1 inh inactive, Beta apoptosis inactive, Mdm2-MdmX inh inactive, CSC inhib inactive and aSyn 5UTR inh inactive.
`Fc1cc(F)c(NC(=S)N2CCOCC2)c(F)c1` gave A1 inh inactive, Beta apoptosis inactive, Mdm2-MdmX inh inactive, CSC inhib inactive and aSyn 5UTR inh inactive.
`CC(C)N(C(=O)[C@H]1C[C@H](CC(=O)NCC23CC4CC(CC(C4)C2)C3)C(=O)N2CCc3c([nH]c4cc(-c5ccco5)ccc34)[C@]12C)C(C)C` gave Mdm2-MdmX inh 70 and Mdm2 MdmX conf inactive.
COc1ccc(F)cc1S(=O)(=O)Nc1cc2c3c(c1)CCN3C(=O)CC2 was read as A1 inh inactive, Beta apoptosis inactive, Mdm2-MdmX inh inactive, CSC inhib inactive and aSyn 5UTR inh inactive.
O=C(O)c1cccc(NC(=O)c2ccc3c(c2)C(=O)N(C2CCCCC2)C3=O)c1 was read as A1 inh inactive, Beta apoptosis inactive, Mdm2-MdmX inh inactive, CSC inhib inactive and aSyn 5UTR inh inactive.
CC(/C=C1\SC(=S)N(CCC(=O)Nc2ccc(O)cc2)C1=O)=C\c1ccccc1 was read as A1 inh inactive, Beta apoptosis inactive, Mdm2-MdmX inh 62, CSC inhib inactive, aSyn 5UTR inh inactive and Mdm2 MdmX conf inactive.
Cc1ccc(/C=C2\SC(=S)N(CCCC(=O)N3CCOCC3)C2=O)cc1 was read as A1 inh inactive, Beta apoptosis inactive, Mdm2-MdmX inh 55.6, CSC inhib inactive, aSyn 5UTR inh inactive, Mdm2 MdmX conf inactive and Full FLuc ctr inactive.
For COc1ccc(-c2cc(C(=O)N(C)CC(=O)Nc3ccccc3Br)c3ccccc3n2)cc1OC the results were A1 inh inactive, Beta apoptosis inactive, Mdm2-MdmX inh 56, CSC inhib inactive, aSyn 5UTR inh inactive, Mdm2 MdmX conf 49 and Full FLuc ctr 80.
For CN1CCN(C(=O)CCCN2C(=O)/C(=C/c3ccccc3)SC2=S)CC1 the results were A1 inh inactive, Beta apoptosis inactive, Mdm2-MdmX inh 52.5, CSC inhib inactive, aSyn 5UTR inh inactive, Mdm2 MdmX conf inactive and Full FLuc ctr inactive.
`COc1ccc(NC(=O)Cn2nnc(-c3ccccc3NS(=O)(=O)c3ccc(OC)cc3)n2)cc1` gave A1 inh inactive, Beta apoptosis inactive, Mdm2-MdmX inh 67, CSC inhib inactive, aSyn 5UTR inh 107, Mdm2 MdmX conf 55 and Full FLuc ctr 83.
CC(=O)c1c(C)[nH]c(C(=O)OCC(=O)Nc2cc(S(=O)(=O)N3CCCC3)ccc2Cl)c1C was read as A1 inh inactive, Beta apoptosis inactive, Mdm2-MdmX inh 54, CSC inhib inactive, aSyn 5UTR inh inactive and Mdm2 MdmX conf inactive.
Cc1ccc2nc(Cl)c3nnnn3c2c1 was read as A1 inh inactive, Beta apoptosis inactive, Mdm2-MdmX inh 97, CSC inhib inconclusive, aSyn 5UTR inh inactive, Mdm2 MdmX conf 90 and Full FLuc ctr inactive.
Screening O=C(CCS(=O)(=O)c1ccccc1)Nc1nc(-c2cccs2)cs1 returned A1 inh inactive, Beta apoptosis inactive, Mdm2-MdmX inh 97, CSC inhib inactive, aSyn 5UTR inh inactive, Mdm2 MdmX conf 47 and Full FLuc ctr 51.
CC(C)c1c(C(=O)N/N=C/c2cccc(OCc3ccccc3)c2)nnn1-c1nonc1N was read as A1 inh inactive, Beta apoptosis inactive, Mdm2-MdmX inh inactive, CSC inhib inactive and aSyn 5UTR inh inactive.
For O=C(/C=C/c1ccc(OCCCF)cc1)Nc1ccnc(-c2ccncc2)n1 the results were A1 inh inactive, Beta apoptosis inactive, Mdm2-MdmX inh 62.2, aSyn 5UTR inh inactive and Mdm2 MdmX conf inactive.
For COc1ccc(S(=O)(=O)N2CCN(C(=O)CSC(=S)N3CCCC3)CC2)cc1 the results were A1 inh inactive, Beta apoptosis inactive, Mdm2-MdmX inh inactive and CSC inhib inactive.
`O=C(NCCS(=O)(=O)NCc1cccnc1)c1ccccc1` gave A1 inh inactive, Beta apoptosis inactive, Mdm2-MdmX inh inactive, CSC inhib inactive and aSyn 5UTR inh inactive.
CNC[C@H](CC1CCCCC1)NC[C@H](CO)NCC1(c2ccccc2)CC1 was read as A1 inh inactive, Beta apoptosis inactive, Mdm2-MdmX inh 86, CSC inhib inactive, aSyn 5UTR inh inactive, Mdm2 MdmX conf 58 and Full FLuc ctr 45.
For COc1ccc(C(CCN2CCCCC2)c2c(OC)cc(OC)c3c(-c4ccccc4)cc(=O)oc23)cc1 (stereo not given) the results were A1 inh inactive, Beta apoptosis 86, Mdm2-MdmX inh 94, CSC inhib inactive, aSyn 5UTR inh inactive and Mdm2 MdmX conf inactive.
Screening O=C(OCC(=O)N1CCN(C(=O)c2ccco2)CC1)c1ccccc1NCCO returned A1 inh inactive, Beta apoptosis inactive, Mdm2-MdmX inh inactive, CSC inhib inactive and aSyn 5UTR inh inactive.
Screening CSc1nc(N)nc(SCCS(=O)(=O)c2ccc(Cl)cc2)c1C#N returned A1 inh inactive, Beta apoptosis inactive, Mdm2-MdmX inh 57, CSC inhib inactive, aSyn 5UTR inh inactive and Mdm2 MdmX conf inactive.
